# Experimental data published in PubChem BioAssay (NCATS).
# Where “and” joins values, the source holds several entries; their conditions need not be identical. Equal values may be shown once. Records with an inconclusive call do not appear. Where a call stands in place of a potency, no number is given. Calls of active or inactive are those of the source. The call rests on the fitted dose curve; in most records, active means well fitted curve in the direction sought with a large enough effect; inconclusive means small, poorly fitted or top-dose-only effect, or another doubt; inactive means no such curve, though single readings can be large; an effect the other way counts as inactive or inconclusive.
# What was measured:
# [1] = target: Lysine-specific demethylase 5B (Homo sapiens) (UniProt Q9UGL1); experiment: Optimization screen for KDM5B Histone Demethylases FDH coupled qHTS against the LOPAC library (AID 1347166)
# Chain of Lysine-specific demethylase 5B (Homo sapiens) (Q9UGL1 whole entry, looked up): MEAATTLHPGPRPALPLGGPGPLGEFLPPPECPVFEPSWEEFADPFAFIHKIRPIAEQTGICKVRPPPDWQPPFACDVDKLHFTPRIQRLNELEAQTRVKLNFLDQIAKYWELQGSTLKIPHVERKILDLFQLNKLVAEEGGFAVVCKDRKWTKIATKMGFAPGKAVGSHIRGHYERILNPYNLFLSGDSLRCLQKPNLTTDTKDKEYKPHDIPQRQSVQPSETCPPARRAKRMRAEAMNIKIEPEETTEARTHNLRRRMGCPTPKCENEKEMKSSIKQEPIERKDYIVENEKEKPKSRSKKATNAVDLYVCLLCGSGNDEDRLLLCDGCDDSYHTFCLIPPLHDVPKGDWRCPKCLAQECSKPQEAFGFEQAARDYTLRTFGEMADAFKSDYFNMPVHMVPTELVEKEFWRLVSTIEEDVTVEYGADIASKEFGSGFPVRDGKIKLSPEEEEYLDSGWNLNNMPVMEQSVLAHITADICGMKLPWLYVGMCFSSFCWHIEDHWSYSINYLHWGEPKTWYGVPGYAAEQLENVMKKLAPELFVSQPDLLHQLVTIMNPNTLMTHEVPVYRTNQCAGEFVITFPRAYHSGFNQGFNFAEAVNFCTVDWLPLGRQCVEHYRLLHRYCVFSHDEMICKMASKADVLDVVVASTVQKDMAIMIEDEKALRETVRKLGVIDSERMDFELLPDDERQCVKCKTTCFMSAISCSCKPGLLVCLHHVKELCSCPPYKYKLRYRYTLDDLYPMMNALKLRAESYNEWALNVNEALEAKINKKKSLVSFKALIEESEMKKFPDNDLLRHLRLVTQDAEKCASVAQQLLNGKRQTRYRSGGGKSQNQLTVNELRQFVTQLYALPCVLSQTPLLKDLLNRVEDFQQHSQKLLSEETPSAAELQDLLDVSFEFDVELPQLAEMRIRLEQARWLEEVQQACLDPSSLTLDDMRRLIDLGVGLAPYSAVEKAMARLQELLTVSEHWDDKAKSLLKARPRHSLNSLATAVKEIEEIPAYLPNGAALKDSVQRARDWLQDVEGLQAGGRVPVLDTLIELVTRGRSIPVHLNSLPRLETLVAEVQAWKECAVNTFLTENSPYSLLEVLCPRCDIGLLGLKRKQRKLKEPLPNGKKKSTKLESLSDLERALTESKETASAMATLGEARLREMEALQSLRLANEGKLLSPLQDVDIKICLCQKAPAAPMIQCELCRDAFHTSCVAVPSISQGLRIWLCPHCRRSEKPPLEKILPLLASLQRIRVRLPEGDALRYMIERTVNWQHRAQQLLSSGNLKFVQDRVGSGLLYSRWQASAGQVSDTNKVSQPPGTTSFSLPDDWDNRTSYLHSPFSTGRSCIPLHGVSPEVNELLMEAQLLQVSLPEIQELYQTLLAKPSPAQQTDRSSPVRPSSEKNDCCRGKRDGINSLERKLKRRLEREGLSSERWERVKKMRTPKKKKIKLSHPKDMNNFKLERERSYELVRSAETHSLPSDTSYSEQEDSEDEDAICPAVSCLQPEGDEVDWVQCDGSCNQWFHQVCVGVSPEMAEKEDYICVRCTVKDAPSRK
# Procedure, shortened: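 KDM5BDeltaAP (200nM final) preincubated 10 min with compound, then 12.5uM H3K4Me3, 25uM a-ketoglutarate, ascorbate, Fe(II), NAD+ and FDH added; 50mM HEPES pH 7.5, 0.01% Tween-20. NADH fluorescence (340/450 nm) change over 30 min, room temperature.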
# [2] = OV-KATE Cancer Cell Toxicity qHTS against the NCATS CANVASS Library (AID 1347345)
# Procedure, shortened: (§1)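 Viability was assessed by adding CellTiter-Glo reagent to treated cultures and reading luminescence after 15min at room temperature. Treatment lasted 72 h at 37 degrees C/5% CO2, using an 11-point series on 1000 cells/well.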
# [3] = HPAF-II Cancer Cell Toxicity qHTS against the NCATS CANVASS Library (AID 1347346); further: series mostly up to about 38 µM; nearly all actives have a fitted effect of over 55% in size
# Procedure, shortened: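 Luminescence from CellTiter-Glo, added after 72 h compound exposure and a 15 min room-temperature incubation, served as the viability readout. HPAF-II cells (1000/well) received an 11-point concentration series.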
# [4] = UWB1.289 Cancer Cell Toxicity qHTS against the NCATS CANVASS Library (AID 1347347); further: series mostly up to about 38 µM; nearly all actives have a fitted effect of over 60% in size
# Procedure, shortened: as §1
# [5] = OV-SAHO Cancer Cell Toxicity qHTS against the NCATS CANVASS Library (AID 1347348); further: series mostly up to about 38 µM; nearly all actives have a fitted effect of over 55% in size
# Procedure, shortened: as §1
# [6] = system: Zika virus NS2B-NS3 protease (linked); experiment: 384 well plate NINDS AMC confirmatory qHTS for Zika virus inhibitors (AID 1347163); settings: Recombinant NS2B-NS3 protease, Ac-VKTGKR-AMC fluorescence; further: potency means the concentration at half of the fitted maximal effect; nearly all actives have a fitted effect of over 50% in size
# Procedure, shortened: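 Linked NS2B-NS3 protease (final 5 nM, 30 nM or 60 nM) was preincubated with compounds (final up to 1 mM) for ~15 minutes. Ac-VKTGKR-AMC substrate (final 30 microM) then reacted for 25 minutes at room temperature in the dark. Fluorescence (ex 355/em 460 nm) was normalized to no-enzyme and no-inhibitor controls.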
# [7] = system: Zika virus NS2B-NS3 protease (linked construct); experiment: 384 well plate NINDS Rhodamine confirmatory qHTS for Zika virus inhibitors (AID 1347164); further: nearly all actives have a fitted effect of over 65% in size; further: potency means the concentration at half of the fitted maximal effect
# Procedure, shortened: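 Compounds are incubated about 15 minutes with linked protease (5, 30 or 60 nM final). Rhodamine 110-tagged Ac-LKRR substrate (10 microM final) is added and fluorescence measured after 25 minutes.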
# [8] = Vero cells viability qHTS for Zika virus inhibitors (AID 1347167)
# Procedure, shortened: (§2)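 Counter-screen for cytotoxicity of hits from NS2B-NS3 protease qHTS. Overnight-attached cells (2.5 x 10^5 cells/mL, DMEM/4% FBS) were dosed in titration, incubated 24 to 48 hours, then assayed by CellTiter Glo.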
# [9] = HepG2 cells viability qHTS for Zika virus inhibitors (AID 1347168)
# Procedure, shortened: as §2
# [10] = Tertiary RLuc qRT-PCR qHTS assay for Zika virus inhibitors (AID 1347169); further: nearly all actives have a fitted effect of over 55% in size; further: potency means the concentration at half of the fitted maximal effect
# Procedure, shortened: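 Orthogonal cell-based infection assay using recombinant ZIKV-RLuc (Cambodian) in Vero cells; compound added prior to virus at MOI 1-2. Incubation lasts 48-72 hrs at 37 degrees C before live-cell Renilla substrate is added and luminescence measured.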
smiles,measurement,setting,value
COc1ccccc1N1CCNCC1,outcome,[1],inactive
NCC(O)c1ccc(O)cc1 (stereo unspecified),outcome,[1],inactive
same,outcome,[2],inactive
same,outcome,[3],inactive
same,outcome,[4],inactive
same,outcome,[5],inactive
N[C@@H](Cc1ccc(Oc2cc(I)c(O)c(I)c2)c(I)c1)C(=O)O,Potency,[6],50.1 µM (active)
same,Potency,[7],inactive
same,outcome,[8],inactive
same,outcome,[9],inactive
same,Potency,[10],inactive
O=c1[nH]c2ccccc2n1C1CCN(CCCC(c2ccc(F)cc2)c2ccc(F)cc2)CC1,outcome,[1],inactive
Cc1ncc(CNC(=O)N(CCCl)N=O)c(N)n1,outcome,[1],inactive
Cc1cc(SCc2sc(-c3ccc(C(F)(F)F)c(F)c3)nc2C)ccc1OCC(=O)O,Potency,[6],39.8 µM (active)
same,Potency,[7],35.5 µM (active)
same,outcome,[8],inactive
same,outcome,[9],inactive
same,Potency,[10],23.4 µM (active)
c1ccc2c(c1)OCC(C1=NCCN1)O2 (stereo unspecified),outcome,[1],inactive
CC(O)(CS(=O)(=O)c1ccc(F)cc1)C(=O)Nc1ccc(C#N)c(C(F)(F)F)c1 (stereo unspecified),outcome,[1],inactive
CC(C)=CCOc1c2occc2cc2ccc(=O)oc12,outcome,[1],inactive
O=c1[nH]c2ccccc2n1CCCN1CCC(n2c(=O)[nH]c3cc(Cl)ccc32)CC1,outcome,[1],inactive
C=C(C)[C@H]1Cc2c(ccc3c2O[C@@H]2COc4cc(OC)c(OC)cc4[C@@H]2C3=O)O1,outcome,[1],inactive
CCCC(C)(COC(N)=O)COC(=O)NC(C)C (stereo unspecified),outcome,[1],inactive
CC(CCc1ccccc1)NC(C)C(O)c1ccc(O)cc1 (stereo unspecified),outcome,[1],inactive
COc1ccc(C(CN(C)C)C2(O)CCCCC2)cc1 (stereo unspecified),outcome,[1],inactive
CC(=O)[C@H]1CC[C@H]2[C@@H]3CC[C@H]4C[C@H](O)CC[C@]4(C)[C@H]3C(=O)C[C@]12C,outcome,[1],inactive
O=C(O)C(=O)c1cn(Cc2ccccc2)c2ccc(-c3ccc(OC(F)(F)F)cc3)cc12,Potency,[6],11.2 µM (active)
same,Potency,[7],12.6 µM (active) and 3.16 µM (active)
same,outcome,[8],inactive
same,outcome,[9],inactive
Nc1ccncc1,outcome,[1],inactive
Cc1cccc(C)c1NC(=O)CN1CCCC1=O,outcome,[1],inactive
O=c1oc2ccccc2c(O)c1C(CC(O)c1ccc(-c2ccc(Br)cc2)cc1)c1ccccc1 (stereo unspecified),Potency,[6],31.6 µM (active)
same,Potency,[7],6.31 µM (active)
NN=C(N)N,outcome,[1],inactive
C[C@@H]1O[C@@H](O[C@H]2C[C@@H](O)[C@]3(CO)[C@H]4[C@H](O)C[C@]5(C)[C@@H](C6=CC(=O)OC6)CC[C@]5(O)[C@@H]4CC[C@]3(O)C2)[C@H](O)[C@H](O)[C@H]1O,outcome,[1],inactive
same,outcome,[8],inactive
same,outcome,[9],inactive
same,Potency,[10],117 nM (active) and 58.7 nM (active)
NCC(CC(=O)O)c1ccc(Cl)cc1 (stereo unspecified),outcome,[1],inactive
C[C@]12CCC(=O)C(O)=C1CC[C@@H]1[C@@H]2CC[C@]2(C)C(=O)CC[C@@H]12,outcome,[1],inactive
CC(=O)[C@H]1CC[C@H]2[C@@H]3CC[C@H]4C[C@](C)(O)CC[C@]4(C)[C@H]3CC[C@]12C,outcome,[1],inactive
CN1C[C@H](CNC(=O)OCc2ccccc2)C[C@@H]2c3cccc4c3c(cn4C)C[C@H]21,outcome,[8],inactive
same,outcome,[9],inactive
same,Potency,[10],inactive
CNCC(O)c1ccc(O)cc1 (stereo unspecified),outcome,[1],inactive
CCC1(C2=NCCN2)Cc2ccccc2O1 (stereo unspecified),outcome,[1],inactive
COC[C@H]1OC(=O)c2coc3c2[C@@]1(C)C1=C(C3=O)C2CCC(=O)[C@@]2(C)C[C@H]1OC(C)=O (stereo partly specified),outcome,[1],inactive
CCCN1CCC[C@@H]2Cc3[nH]ncc3C[C@H]21,outcome,[1],inactive
Cc1cccc(C)c1NC1=NCCCS1,outcome,[1],inactive
CCCN1CCC[C@@H]2Cc3nc(N)ncc3C[C@H]21,outcome,[1],inactive
C[C@H]1O[C@@H](O[C@H]2[C@@H](O)C[C@H](O[C@H]3[C@@H](O)C[C@H](O[C@H]4CC[C@@]5(C)[C@H](CC[C@@H]6[C@@H]5CC[C@]5(C)[C@@H](C7=CC(=O)OC7)CC[C@]65O)C4)O[C@@H]3C)O[C@@H]2C)C[C@H](O)[C@@H]1O,outcome,[8],inactive
same,Potency,[10],0.107 µM (active)
c1ccc(C2CC2)c(OCC2=NCCN2)c1,outcome,[1],inactive
NCC1(CC(=O)O)CCCCC1,outcome,[1],inactive
CN(C)[C@@H]1C(=O)C(C(N)=O)=C(O)[C@@]2(O)C(=O)C3=C(O)c4c(O)cccc4[C@@](C)(O)[C@H]3C[C@@H]12,Potency,[6],224 µM (active)
same,Potency,[7],inactive
Fc1ccc(C(OCCN2CCN(CCCc3ccccc3)CC2)c2ccc(F)cc2)cc1,outcome,[1],inactive
O=C1NCN(c2ccccc2)C12CCN(CC1COc3ccccc3O1)CC2 (stereo unspecified),outcome,[1],inactive
Cc1ccc(-c2nc3ccc(C)cn3c2CC(=O)N(C)C)cc1,outcome,[8],inactive
same,outcome,[9],inactive
same,Potency,[10],inactive
CCN(C(C)=O)c1cccc(-c2ccnc3c(C#N)cnn23)c1,outcome,[8],inactive
same,outcome,[9],inactive
same,Potency,[10],inactive
